Luciferase inh – blocks Photinus pyralis firefly luciferase activity; P08659; Potency, µM (titrated, usually from 57.1 µM), inactives show at the highest dose activity change, negative = inhibition, hits mostly inhibitors; AID 411; 72,000 compounds, 2.2% hits; purified firefly luciferase, luminescence, 8 min; also: nearly all actives have a fitted effect of over 40% in size
Target sequence (P08659 whole entry, looked up): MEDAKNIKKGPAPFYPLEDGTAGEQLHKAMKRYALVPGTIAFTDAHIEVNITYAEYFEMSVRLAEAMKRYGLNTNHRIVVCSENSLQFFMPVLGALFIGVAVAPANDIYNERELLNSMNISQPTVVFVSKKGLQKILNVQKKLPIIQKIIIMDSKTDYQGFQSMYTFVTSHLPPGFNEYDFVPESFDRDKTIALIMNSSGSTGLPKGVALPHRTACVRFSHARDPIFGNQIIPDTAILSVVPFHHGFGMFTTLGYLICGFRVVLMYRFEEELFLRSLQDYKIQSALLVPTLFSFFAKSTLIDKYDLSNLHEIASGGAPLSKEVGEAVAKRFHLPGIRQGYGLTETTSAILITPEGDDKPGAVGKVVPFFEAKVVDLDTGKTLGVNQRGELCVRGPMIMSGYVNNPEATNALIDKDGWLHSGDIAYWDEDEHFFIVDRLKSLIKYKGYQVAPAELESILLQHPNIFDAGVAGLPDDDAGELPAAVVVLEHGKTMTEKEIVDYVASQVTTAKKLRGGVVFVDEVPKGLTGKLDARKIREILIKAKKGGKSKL
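Substrate buffer containing 10 uM ATP (pH 7.2 imidazole, Mg2+, KCl, detergent, BSA) is dispensed, compound pinned in, then luciferase/luciferin detector mix added. After 8 min at ambient temperature, light output is measured.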
p53ts 32C kill – cytotoxicity in p53ts cells at permissive temperature | H1299-p53A138V at 32C, ATP luminescence viability, 24 h | Potency, µM (titrated, usually from 46.1 µM), without a hit: at the highest dose activity change, negative = cytotoxicity, most hits filed as cytotoxic | 130,000 compounds, 0.93% hits | AID 924;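 also: 0% = DMSO and -100% = full killing by reference compound; nearly all actives have a fitted effect of over 55% in size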
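ATP-content luminescence (ATPlite) read-out after 24 h compound exposure at 32C in H1299-p53A138V cells (600/well). Tested up to 46 uM. Normalized to DMSO (0%) and 100 uM tamoxifen (100% killing); Hill-fit AC50.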
p53ts 39C tox – kills p53ts cells at the nonpermissive temperature; H1299-p53A138V viability at 39C, ATP luminescence, 24 h; Potency, µM (top dose mostly 46.1 µM), without a hit: at the top dose activity change, negative = cell killing, usual class: cytotoxic; 130,000 compounds, 1.5% hits; AID 902; also: nearly all actives have a fitted effect of over 55% in size
Numbers without * were called inactive; ? = inconclusive; · = no result given; ! = not active in a repeat; [ ] = another dose, or the depositor's remark. A selection: hits, their analogues and other compounds. The true share with any hit is near 2.5%. Calls follow the shape of the dose curve; as a rule, active = well fitted curve in the direction sought with a large enough effect; inconclusive = small, poorly fitted or top-dose-only effect, or another doubt; inactive = no such curve, though single readings can be large; an effect the other way counts as inactive or inconclusive. Unless noted, % is scaled to controls: 0 for no effect and ±100 for the full control effect; potency is read from the fitted curve at half-maximal effect.

SMILES	Luciferase inh	p53ts 32C kill	p53ts 39C tox
Cc1nc(N)sc1-c1csc(N(C)c2ccc(O)cc2)n1	13µM*	-21%	-23%
O=C1C(C=NCc2ccco2)=C(O)c2ccccc21	13µM*	?	-29%
Nc1ccc(-c2cnc(-c3ccc(N)cc3)nc2)cc1	13µM*	10µM*	10µM*
CCCOC(=O)c1cccc(NC(=O)CSc2nnc3cc(C)c4ccccc4n23)c1	·	2%	-9%
N[C@H](Cc1ccc(F)cc1)C(=O)O	0%	16%	-4%
COc1ccc(-c2cc(C(F)(F)F)nc(SCCC(=O)Nc3cc(C)ccc3O)n2)cc1	·	-1%	10µM*
CCOC(=O)CSc1nc2ccc(NC(=O)c3ccc(Cl)cc3)cc2s1	·	?	-28%
Cc1cccc(-c2noc(-c3ccccc3C(=O)NCC3CCCO3)n2)c1 (stereo not drawn)	16µM*	-20%	-23%
COc1ccc(Cn2ccc3nc(C)c(C(=O)Nc4ccc(OC)c(OC)c4)cc3c2=O)cc1	·	-2%	-7%
COc1cccc(C(=O)Cn2c(=N)n(C)c3ccccc32)c1	1.3µM*	3.2µM*	5µM*
Cc1cc(C(=O)Nc2ccc3c(c2)OCO3)cs1	16µM*	13µM*	10µM*
c1ccc(-c2cnc(-c3ccc(-c4ncc(-c5ccccc5)o4)cc3)o2)cc1	1%[11.4 µM]	12%[9.22 µM]	8%[9.22 µM]
COc1ccccc1-c1nccc(NCc2cccs2)n1	1%[2.29 µM]	-6%	-25%
Cc1ccc(C(=O)Nc2ccccc2C(=O)O)cc1S(=O)(=O)N1CCCCCC1	·	7.9µM*	4µM*
Cc1nn(Cc2ccc(Cl)cc2Cl)c(C)c1NC(=O)CCl	·	18µM*	5.6µM*
OC[C@@H]1O[C@@H](n2cnc3c(NCc4ccco4)ncnc32)[C@H](O)[C@H]1O	-2%[11.4 µM]	·	·
CCOC(=O)Cc1csc(NC(=O)c2ccc(C)o2)n1	-4%	-9%	-1%
CC(C)Oc1cccc(-c2cc(C(=O)N3CCN(S(C)(=O)=O)CC3)c3ccccc3n2)c1	5µM*	?	?
OC[C@@H]1O[C@@H](n2cnc3c(N[C@@H]4C[C@@H]5CC[C@H]4C5)ncnc32)[C@@H](O)[C@H]1O	-2%	-10%	6%
Cn1cc(-c2cc3n(n2)CCC(=O)N3CCCC(=O)Nc2ccc(Cl)cc2)c2ccccc21	·	-2%	-3%
CCCCOc1ccccc1C(=O)N(Cc1cccc(F)c1)C1CCS(=O)(=O)C1 (stereo not drawn)	·	7%	-9%
COCCCNC(=O)c1ccc(CSc2nc3cccnc3n2Cc2ccc(OC)cc2)cc1	·	-11%	·
Cc1ccc(-c2cc(C(=O)N3CCOCC3)c3ccccc3n2)cc1	13µM*	?	?
CCC(=O)/C=C/C1C(C)=CCCC1(C)C (stereo not drawn)	·	3%[1.84 µM]	11%
Cc1ccc2cccc(NC(=O)c3ccc(-c4cc(Cl)ccc4Cl)o3)c2n1	·	7%	30%
SMILES	Luciferase inh	p53ts 32C kill	p53ts 39C tox
c1ccc(-c2noc(-c3ccc4ccccc4c3)n2)cc1	1.3µM*	?	?
CCOc1ccc2nc(N3CCCCCC3)sc2c1	13µM*	?	-14%
COc1ccc(NC(=O)Cn2c(SCc3ccc(C)cc3)nc3cccnc32)cc1OC	·	3.2µM*	·
CCCCN(CC)CCCNC(=O)c1ccc2c(c1)N(Cc1ccc(C)cc1)C(=O)c1ccccc1S2	·	?	13µM*
O=C(N/N=C1/C[C@@H](O)[C@@H](O)[C@@H]2[C@@H]3C(=O)N(Cc4ccccc4)C(=O)[C@H]3CC[C@H]12)OCc1ccccc1	1%[11.4 µM]	-2%[9.22 µM]	7%[9.22 µM]
Cc1ccc2nc(-c3ccccn3)cc(C(=O)N3CCN(c4ncccn4)CC3)c2c1	5%	-9%	-4%
COc1ccc(-c2cc(C(=O)Nc3c(C(=O)c4ccc(C)c(F)c4)oc4ccccc34)no2)cc1	·	-3%	-4%
COc1ccc(-c2nc(-c3ccc(Br)o3)no2)cc1OC	-7%	-2%	-1%
COc1ccc(Cl)cc1NC(=O)CSc1c2c(nc3ccccc13)CCC2	·	?	25%
COc1ccc2nc(NC(=O)c3ccoc3C)sc2c1	3.2µM*	7.9µM*	?
COc1ccc(-c2nc3cnc(N4CCOCC4)nc3n(CCc3ccccc3)c2=O)cc1	-1%[11.4 µM]	8%	6%
COc1ccc(NC(=O)Cn2nc(-c3ccncc3)ccc2=O)cc1Cl	·	-4%	-23%
O=c1cc(-c2ccc(O)cc2)oc2cccc(O)c12	·	-12%	-13%
Cc1ccc(NS(=O)(=O)c2cc(Br)cc3c2N(C(=O)C2CC2)CC3)cc1C	·	12%	-5%
CCCCN(C)S(=O)(=O)c1ccc(C(=O)Nc2nnc(-c3cccs3)o2)cc1	-1%	-24%	7.9µM*
COc1ccccc1N1CCN(S(=O)(=O)c2ccc(F)c(C(=O)Nc3ccc(C)c(F)c3)c2)CC1	·	11%	-16%
COc1ccc(CNc2ccnc(-c3c(C)noc3C)n2)c(OC)c1	0%[2.29 µM]	4%	-6%
CCCCCc1ccc(-c2ccc(/C=C/C(N)=O)cc2)nc1	·	·	1%
C=CCn1c(-c2cccs2)nc2ccccc21	-5%	-11%	-4%
CCOc1ccc2nc(N3CCC(C(=O)N4CCN(C5CCCCC5)CC4)CC3)sc2c1	16µM*	-25%	-29%
C=CCOc1c(CNc2nccs2)cccc1OCC	13µM*	?	?
Cc1sc2ncnc(SCc3ccco3)c2c1C	1%	3%	5%
COc1cc(NC(=O)c2cc(-c3ccc(Cl)c(Cl)c3)on2)cc(OC)c1OC	·	-26%	20µM*
Cc1cccc(-n2ncc3c(NC(C)C)ncnc32)c1	13µM*	13µM*	16µM*
CCOc1ccc(/C=C/C(=O)c2cccs2)cc1	·	25µM*	-12%
SMILES	Luciferase inh	p53ts 32C kill	p53ts 39C tox
COc1cccc(C(=O)Nc2ccc(-c3nnc(-c4ccco4)o3)cc2)c1	-2%[25.5 µM]	·	·
O=C(NCc1cccc(Cl)c1)c1cccn1-c1nnc(N2CCCC2)s1	·	1%	1%
COc1ccc(CSc2nc(C)cc(=O)[nH]2)cc1	-4%	-17%	-16%
Cc1[nH]n(-c2ccccc2)c(=O)c1/C=N\NC(=O)C1COc2ccccc2O1 (stereo not drawn)	·	·	14µM*
Cc1ccccc1NC(=O)c1ccc(Cl)c(S(=O)(=O)N2CCCCCC2)c1	·	?	-16%
COc1ccccc1Nc1nn2c(=O)c3ccc(C(=O)NCc4ccc(F)cc4)cc3nc2s1	·	3.2µM*	3.2µM*
O=C1C2C3C=CC(C2C(=O)N1CN1CCOCC1)C1C2C(=O)N(CN4CCOCC4)C(=O)C2C31 (stereo not drawn)	2%[11.4 µM]	5%[9.22 µM]	6%[9.22 µM]
COc1nc(-c2ccc(C)cc2)ccc1-c1noc(-c2ccco2)n1	-5%	-15%	-7%
Cc1cc(N)n(-c2ncnc3scc(-c4ccc(Cl)cc4)c23)n1	·	-17%	?
CN(C)c1ccc(NC(=O)c2sc(SCC(=O)Nc3nccs3)nc2N)cc1	4µM*	·	·
O[C@@H](COc1ccc(Cl)cc1Cl)CN1CCCC1	0%[11.4 µM]	3%[9.22 µM]	1%[9.22 µM]
Cc1ccc(N2CC(NC(=O)c3cccc(Cl)c3)CC2=O)cc1C (stereo not drawn)	·	1%	-25%
Cc1ccc(-n2c(C)cc(C3N=C(N)Nc4nc5ccccc5n43)c2C)c(C)c1 (stereo not drawn)	-1%	?	20µM*
CCN(CC)COC(=S)S	-1%[11.4 µM]	-2%[9.22 µM]	-11%[9.22 µM]
CCC(C)c1ccc2oc(-c3ccc(NC(=O)c4ncn[nH]4)cc3)nc2c1 (stereo not drawn)	?	20%	15%
Cc1cc(N2CCN(C(c3ccccc3)c3ccccc3)CC2)n2ncnc2n1	4%	12%	8%
COc1cc(/C=C(\C#N)c2nc3ccccc3[nH]2)ccc1OCc1ccc(F)cc1	·	?	-3%

Source: PubChem BioAssay (National Center for Advancing Translational Sciences (NCATS))
